Results on 42 molecules are retold here after the supplement of paper PMC4723716.

Each structure is given as a SMILES string. ± gives the uncertainty stated by the source. Over roughly 9,900 compounds, “viability index relative to DMSO control” has its median near 1; the lowest 2% begin near 0.85. The sample as a whole holds a higher share of the lowest values than the screen did.

For the test, the system named is Plasmodium falciparum NF54 stage V gametocytes. In words: viability index relative to DMSO control (fraction); higher = less gametocyte killing. The note with it: 2.5 µM, library set: Broad Institute DOS, incubation time: 72 h. In a few lines:
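P. falciparum NF54 stage V gametocytes in serum-free screening medium (0.75% gametocytemia, 1.25% hematocrit, 10 µl) were incubated with compound at 2.5 µM in 1,536-well plates for 72 hr at 37°C under low oxygen. Then 3 µl of 2.5 µM MitoTracker Red CMXRos plus 0.13% saponin was added for one to two hours. One field per well was imaged, 20–70 µm2 red particles were counted, and the viability index was the count divided by the plate mean of DMSO wells.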
In the case of `COc1ccccc1NC(=O)N1C[C@H](O)COC[C@H]2O[C@H](CC(=O)NCCc3ccncc3)CC[C@@H]21`, the viability index was 1.08 ± 0.062.

As to `O=C1CCC(=O)N[C@@H](c2ccccc2)C/C=C\CCN1`, the viability index is 1.01 ± 0.087. For `COc1ccc(NC(=O)N2C[C@@H]3[C@H](c4ccccc42)[C@H](CO)N3Cc2ccccn2)cc1` the value was 0.993 ± 0.11; for `CCCNC(=O)Nc1ccc2c(c1)OC[C@H](C)N(Cc1cncnc1)C[C@@H](C)[C@H](OC)CN(C)C2=O`, 0.989 ± 0.014. Molecule `CO[C@H]1CN(C)C(=O)c2cc(NC(=O)C3CCCCC3)ccc2OC[C@H](C)N(Cc2cccnc2)C[C@H]1C` showed a viability index of 1.037 ± 0.0049.

With `Cc1noc(C)c1S(=O)(=O)N(C)C[C@@H]1OCc2cn(nn2)CCCC(=O)N([C@@H](C)CO)C[C@H]1C`, the viability index came out at 1.03 ± 0.014. Next, `C[C@H](CO)N1C[C@H](C)[C@H](CN(C)S(=O)(=O)c2cn(C)cn2)Oc2cc(C#Cc3cccc(F)c3)ccc2S1(=O)=O`: 0.9878 ± 0.0014; `Cc1ccc(S(=O)(=O)N(C)C[C@H]2Oc3cc(C#CC4CCCC4)ccc3S(=O)(=O)N([C@@H](C)CO)C[C@@H]2C)cc1`: 0.705 ± 0.12; `C[C@H](CO)N1C[C@H](C)[C@@H](CN(C)S(=O)(=O)c2cn(C)cn2)Oc2cc(C#Cc3cccc(F)c3)ccc2S1(=O)=O`: 1.05 ± 0.09. For the molecule `COc1cccc(-c2ccc3c(c2)[C@@H]2[C@@H](CCN2S(=O)(=O)c2cn(C)cn2)[C@@H](CO)N3)c1`, the viability index worked out at 0.97 ± 0.14. Next, `COc1ccc(S(=O)(=O)Nc2ccc3c(c2)CC(=O)N([C@@H](C)CO)C[C@H](C)[C@H](CN(C)Cc2ccc(C(=O)Nc4ccccc4N)cc2)O3)cc1`: 0.993 ± 0.024; `Cc1noc(C)c1S(=O)(=O)Nc1ccc2c(c1)CC(=O)N([C@@H](C)CO)C[C@H](C)[C@H](CN(C)Cc1ccc(Oc3ccccc3)cc1)O2`: 0.923 ± 0.045; `COc1ccc(S(=O)(=O)Nc2ccc3c(c2)CC(=O)N([C@H](C)CO)C[C@@H](C)[C@@H](CN(C)Cc2ccc(C(=O)Nc4ccccc4N)cc2)O3)cc1`: 0.956 ± 0.014. Next, `Cc1noc(C)c1S(=O)(=O)Nc1ccc2c(c1)CC(=O)N([C@@H](C)CO)C[C@@H](C)[C@@H](CN(C)Cc1ccc(Oc3ccccc3)cc1)O2`: 0.851 ± 0.12; `COc1ccc(S(=O)(=O)Nc2ccc3c(c2)CC(=O)N([C@@H](C)CO)C[C@@H](C)[C@H](CN(C)Cc2ccc(C(=O)Nc4ccccc4N)cc2)O3)cc1`: 0.836 ± 0.077; `COc1ccc(S(=O)(=O)Nc2ccc3c(c2)CC(=O)N([C@@H](C)CO)C[C@@H](C)[C@H](CN(C)C(=O)Nc2c(C)noc2C)O3)cc1`: 0.986 ± 0.019. `COc1ccc(S(=O)(=O)Nc2ccc3c(c2)CC(=O)N([C@@H](C)CO)C[C@@H](C)[C@@H](CN(C)Cc2ccc(C(=O)Nc4ccccc4N)cc2)O3)cc1` came in with a viability index of 0.844 ± 0.012. Next, `Cc1noc(C)c1S(=O)(=O)Nc1ccc2c(c1)CC(=O)N([C@H](C)CO)C[C@H](C)[C@H](CN(C)Cc1ccc(Oc3ccccc3)cc1)O2`: 0.981 ± 0.01; `COc1ccc(S(=O)(=O)Nc2ccc3c(c2)CC(=O)N([C@H](C)CO)C[C@H](C)[C@H](CN(C)Cc2ccc(C(=O)Nc4ccccc4N)cc2)O3)cc1`: 0.766 ± 0.044; `COc1ccc(S(=O)(=O)Nc2ccc3c(c2)CC(=O)N([C@@H](C)CO)C[C@H](C)[C@@H](CN(C)Cc2ccc(C(=O)Nc4ccccc4N)cc2)O3)cc1`: 0.872 ± 0.11. For `COc1ccc(S(=O)(=O)Nc2ccc3c(c2)CC(=O)N([C@H](C)CO)C[C@H](C)[C@@H](CN(C)Cc2ccc(C(=O)Nc4ccccc4N)cc2)O3)cc1` the value was 1 ± 0.027; for `COc1ccc(S(=O)(=O)Nc2ccc3c(c2)CC(=O)N([C@H](C)CO)C[C@@H](C)[C@H](CN(C)Cc2ccc(C(=O)Nc4ccccc4N)cc2)O3)cc1`, 0.966 ± 0.1. The molecule `Cc1noc(C)c1NC(=O)N1C[C@@H](O)COC[C@@H]2O[C@H](CC(=O)N3CCc4ccccc4C3)CC[C@H]21` displayed a viability index of 1.08 ± 0.11. `C[C@@H]1CN([C@H](C)CO)C(=O)Cc2cc(NC(=O)CCN3CCOCC3)ccc2O[C@@H]1CN(C)Cc1ccc(C(=O)O)cc1` came in with a viability index of 1 ± 0.17.

In the case of `CO[C@H]1CC[C@@H]2CCOc3c(C#N)cccc3C(=O)N(C)C[C@H](OC)[C@@H](C)C(=O)N(C)C[C@@H]1O2`, the viability index was 1.01 ± 0.033. Next, `CN1C[C@H]2[C@@H](c3ccccc31)[C@H](CO)N2Cc1ccccc1Cl`: 1.03 ± 0.064; `C[C@@H]1CN([C@H](C)CO)C(=O)c2ccccc2-c2ccccc2CO[C@@H]1CN(C)Cc1cccc(C(=O)O)c1`: 0.958 ± 0.11. Next, `O=C(O)[C@H]1[C@H](CO)[C@H]2Cn3c(ccc(C4=CCCCC4)c3=O)[C@H]2N1Cc1ccc2c(c1)OCO2`: 1.01 ± 0.026; `C[C@H](CO)N1C[C@H](C)[C@H](CN(C)C(=O)Nc2ccc3c(c2)OCO3)Oc2c(NC(=O)c3nc4ccccc4s3)cccc2C1=O`: 0.987 ± 0.021; `C[C@H]1CN([C@@H](C)CO)C(=O)c2ccccc2-c2ccccc2CO[C@H]1CN(C)Cc1ccccc1C(F)(F)F`: 0.726 ± 0.14. Next, `C[C@@H]1CN([C@@H](C)CO)C(=O)c2ccccc2-c2ccccc2CO[C@@H]1CN(C)Cc1ccccc1C(F)(F)F`: 0.8276 ± 0.0015; `C[C@H](CO)N1C[C@H](C)[C@H](CN(C)Cc2ccccc2C(F)(F)F)OCc2ccccc2-c2ccccc2C1=O`: 1 ± 0.015; `C[C@H](CO)N1C[C@H](C)[C@@H](CN(C)Cc2cccc3c2OCCCO3)OCc2ccccc2-c2ccccc2C1=O`: 1.06 ± 0.093. In turn, `C[C@@H]1CN([C@@H](C)CO)C(=O)c2ccccc2-c2ccccc2CO[C@H]1CN(C)Cc1ccccc1C(F)(F)F` displayed a viability index of 0.883 ± 0.044.

The molecule `CCCN(C)C[C@H]1OCc2ccccc2-c2ccccc2C(=O)N([C@@H](C)CO)C[C@H]1C` showed a viability index of 0.89 ± 0.011.

In turn, `C[C@@H]1CN([C@@H](C)CO)C(=O)c2ccccc2-c2ccccc2CO[C@@H]1CN(C)Cc1cccc(C(=O)O)c1` registered a viability index of 0.974 ± 0.098. `COc1ccc(S(=O)(=O)N(C)C[C@@H]2Oc3c(NC(=O)c4nc5ccccc5s4)cccc3C(=O)N([C@H](C)CO)C[C@@H]2C)cc1` had a viability index of 0.951 ± 0.047.

As for `C[C@@H]1CN([C@@H](C)CO)C(=O)c2ccccc2-c2ccccc2CO[C@H]1CN(C)Cc1cccc(C(=O)O)c1`, the viability index worked out at 0.987 ± 0.016. Next, `C[C@H]1CN([C@@H](C)CO)C(=O)c2ccccc2-c2ccccc2CO[C@H]1CN(C)Cc1cccc2c1OCCCO2`: 0.825 ± 0.16; `C[C@@H]1CN([C@@H](C)CO)C(=O)c2ccccc2-c2ccccc2CO[C@@H]1CN(C)Cc1cccc2c1OCCCO2`: 1 ± 0.11. Next, `CS(=O)(=O)N1CC(=O)N2[C@@H](CO)[C@H](c3ccc(Br)cc3)[C@@H]2C1`: 1.05 ± 0.057; `C[C@@H]1CN([C@H](C)CO)C(=O)c2ccccc2-c2ccccc2CO[C@@H]1CN(C)Cc1ccccc1C(F)(F)F`: 0.806 ± 0.11.
